# The full ranking holds about 1,100 compounds; the median of “Wnt reporter firefly/Renilla luciferase ratio relative to plate median” is about 1.1, and the highest 2% start at about 1.6. This excerpt belongs to a sample that is enriched for the highest values.
# Tested on: HEK293T (UBE3A T485A transfected, BAR Wnt reporter)
# Experiment: Wnt reporter firefly/Renilla luciferase ratio relative to plate median (fold (linear ratio)); higher = more Wnt/beta-catenin reporter activation
# Settings: 24 h
# Outline: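 HEK293T cells were seeded at 4500 cells/well in white 384-well plates and grown in DMEM with 10% FBS at 37°C and 5% CO2. The cells were transfected using Fugene 6 with a BAR firefly luciferase Wnt reporter, TK-Renilla and an expression plasmid, and four hours later robots added the chemicals at 0.01–100 uM for 24 h before a Dual-Glo luciferase readout. Wnt activity was taken as the firefly/Renilla ratio and cell health as raw Renilla, each median-centred per plate. Values are averages of four biological replicates.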
structure (smiles),measurement,setting,value
CC(C)(C)c1ccccc1O [2-tert-Butylphenol],Wnt reporter firefly/Renilla luciferase ratio,concentration: 0.1 uM,1.53
same,Wnt reporter firefly/Renilla luciferase ratio,concentration: 1 uM,1.54
same,Wnt reporter firefly/Renilla luciferase ratio,concentration: 10 uM,1.25
same,Wnt reporter firefly/Renilla luciferase ratio,concentration: 100 uM,0.813
CON(C)C(=O)Nc1ccc(Cl)c(Cl)c1 [Linuron],Wnt reporter firefly/Renilla luciferase ratio,concentration: 0.01 uM,1.1
same,Wnt reporter firefly/Renilla luciferase ratio,concentration: 0.1 uM,0.829
same,Wnt reporter firefly/Renilla luciferase ratio,concentration: 1 uM,1.11
same,Wnt reporter firefly/Renilla luciferase ratio,concentration: 10 uM,1.17
same,Wnt reporter firefly/Renilla luciferase ratio,concentration: 100 uM,0.524
C/C(=N\C#N)N(C)Cc1ccc(Cl)nc1 [Acetamiprid],Wnt reporter firefly/Renilla luciferase ratio,concentration: 0.01 uM,1.26
same,Wnt reporter firefly/Renilla luciferase ratio,concentration: 0.1 uM,0.96
same,Wnt reporter firefly/Renilla luciferase ratio,concentration: 1 uM,0.904
same,Wnt reporter firefly/Renilla luciferase ratio,concentration: 10 uM,1.08
same,Wnt reporter firefly/Renilla luciferase ratio,concentration: 100 uM,1.18
c1ccc(N=Nc2ccccc2)cc1 [Azobenzene],Wnt reporter firefly/Renilla luciferase ratio,concentration: 0.1 uM,1.35
same,Wnt reporter firefly/Renilla luciferase ratio,concentration: 1 uM,1.05
same,Wnt reporter firefly/Renilla luciferase ratio,concentration: 10 uM,1.38
same,Wnt reporter firefly/Renilla luciferase ratio,concentration: 100 uM,1.1
N#Cc1c[nH]cc1-c1cccc2c1OC(F)(F)O2 [Fludioxonil],Wnt reporter firefly/Renilla luciferase ratio,concentration: 0.01 uM,0.759
same,Wnt reporter firefly/Renilla luciferase ratio,concentration: 0.1 uM,0.842
same,Wnt reporter firefly/Renilla luciferase ratio,concentration: 1 uM,0.847
same,Wnt reporter firefly/Renilla luciferase ratio,concentration: 10 uM,1.04
same,Wnt reporter firefly/Renilla luciferase ratio,concentration: 100 uM,0.858
CCc1nn(C)c(C(=O)NCc2ccc(C(C)(C)C)cc2)c1Cl [Tebufenpyrad],Wnt reporter firefly/Renilla luciferase ratio,concentration: 0.01 uM,0.583
same,Wnt reporter firefly/Renilla luciferase ratio,concentration: 0.1 uM,0.632
same,Wnt reporter firefly/Renilla luciferase ratio,concentration: 1 uM,0.279
same,Wnt reporter firefly/Renilla luciferase ratio,concentration: 10 uM,0.218
same,Wnt reporter firefly/Renilla luciferase ratio,concentration: 100 uM,0.51
CC(C)=CC1C(C(=O)OCN2C(=O)C3=C(CCCC3)C2=O)C1(C)C (stereo not given) [Tetramethrin],Wnt reporter firefly/Renilla luciferase ratio,concentration: 0.01 uM,0.717
same,Wnt reporter firefly/Renilla luciferase ratio,concentration: 0.1 uM,0.76
same,Wnt reporter firefly/Renilla luciferase ratio,concentration: 1 uM,0.941
same,Wnt reporter firefly/Renilla luciferase ratio,concentration: 10 uM,0.819
same,Wnt reporter firefly/Renilla luciferase ratio,concentration: 100 uM,0.824
CCCCC(CC)COC(=O)c1ccccc1C(=O)OCC(CC)CCCC (stereo not given) [Di(2-ethylhexyl) phthalate],Wnt reporter firefly/Renilla luciferase ratio,concentration: 0.01 uM,0.948
same,Wnt reporter firefly/Renilla luciferase ratio,concentration: 0.1 uM,0.902
same,Wnt reporter firefly/Renilla luciferase ratio,concentration: 1 uM,1.01
same,Wnt reporter firefly/Renilla luciferase ratio,concentration: 10 uM,1.09
same,Wnt reporter firefly/Renilla luciferase ratio,concentration: 100 uM,0.42
CC(C)C1(C)N=C(c2ncccc2C(=O)O)NC1=O (stereo not given) [Imazapyr],Wnt reporter firefly/Renilla luciferase ratio,concentration: 0.01 uM,1.14
same,Wnt reporter firefly/Renilla luciferase ratio,concentration: 0.1 uM,1.29
same,Wnt reporter firefly/Renilla luciferase ratio,concentration: 1 uM,1.04
same,Wnt reporter firefly/Renilla luciferase ratio,concentration: 10 uM,1.09
same,Wnt reporter firefly/Renilla luciferase ratio,concentration: 100 uM,1.24
"ClCC(Cl)CCl [1,2,3-Trichloropropane]",Wnt reporter firefly/Renilla luciferase ratio,concentration: 0.1 uM,1.21
same,Wnt reporter firefly/Renilla luciferase ratio,concentration: 1 uM,1.09
same,Wnt reporter firefly/Renilla luciferase ratio,concentration: 10 uM,1.12
same,Wnt reporter firefly/Renilla luciferase ratio,concentration: 100 uM,1.41
CNC(=O)/C=C(\C)OP(=O)(OC)OC [Monocrotophos],Wnt reporter firefly/Renilla luciferase ratio,concentration: 0.01 uM,0.971
same,Wnt reporter firefly/Renilla luciferase ratio,concentration: 0.1 uM,1.1
same,Wnt reporter firefly/Renilla luciferase ratio,concentration: 1 uM,1.22
same,Wnt reporter firefly/Renilla luciferase ratio,concentration: 10 uM,1.06
same,Wnt reporter firefly/Renilla luciferase ratio,concentration: 100 uM,1.12
COC(=O)C(C)Oc1ccc(Oc2ccc(Cl)cc2Cl)cc1 (stereo not given) [Diclofop-methyl],Wnt reporter firefly/Renilla luciferase ratio,concentration: 0.01 uM,1.1
same,Wnt reporter firefly/Renilla luciferase ratio,concentration: 0.1 uM,1.28
same,Wnt reporter firefly/Renilla luciferase ratio,concentration: 1 uM,1.98
same,Wnt reporter firefly/Renilla luciferase ratio,concentration: 10 uM,1.27
same,Wnt reporter firefly/Renilla luciferase ratio,concentration: 100 uM,1.29
CCCN(CCOc1c(Cl)cc(Cl)cc1Cl)C(=O)n1ccnc1 [Prochloraz],Wnt reporter firefly/Renilla luciferase ratio,concentration: 0.01 uM,1.14
same,Wnt reporter firefly/Renilla luciferase ratio,concentration: 0.1 uM,1.15
same,Wnt reporter firefly/Renilla luciferase ratio,concentration: 1 uM,0.904
same,Wnt reporter firefly/Renilla luciferase ratio,concentration: 10 uM,1.05
same,Wnt reporter firefly/Renilla luciferase ratio,concentration: 100 uM,0.247
N#CSCSC#N [Methylene bis(thiocyanate)],Wnt reporter firefly/Renilla luciferase ratio,concentration: 0.01 uM,0.967
same,Wnt reporter firefly/Renilla luciferase ratio,concentration: 0.1 uM,0.976
same,Wnt reporter firefly/Renilla luciferase ratio,concentration: 1 uM,1.05
same,Wnt reporter firefly/Renilla luciferase ratio,concentration: 10 uM,1.31
CCNC(=O)NC(=O)/C(C#N)=N/OC [Cymoxanil],Wnt reporter firefly/Renilla luciferase ratio,concentration: 0.01 uM,1.42
same,Wnt reporter firefly/Renilla luciferase ratio,concentration: 0.1 uM,1.34
same,Wnt reporter firefly/Renilla luciferase ratio,concentration: 1 uM,1.15
same,Wnt reporter firefly/Renilla luciferase ratio,concentration: 10 uM,1.29
same,Wnt reporter firefly/Renilla luciferase ratio,concentration: 100 uM,1.1
Nc1ccc(-c2ccc(N)cc2)cc1 [Benzidine],Wnt reporter firefly/Renilla luciferase ratio,concentration: 0.1 uM,1.22
same,Wnt reporter firefly/Renilla luciferase ratio,concentration: 1 uM,1.11
same,Wnt reporter firefly/Renilla luciferase ratio,concentration: 10 uM,1.23
same,Wnt reporter firefly/Renilla luciferase ratio,concentration: 100 uM,0.579
O=P(O)(O)CCCl [Ethephon],Wnt reporter firefly/Renilla luciferase ratio,concentration: 0.01 uM,0.756
same,Wnt reporter firefly/Renilla luciferase ratio,concentration: 0.1 uM,1.23
same,Wnt reporter firefly/Renilla luciferase ratio,concentration: 1 uM,1.18
same,Wnt reporter firefly/Renilla luciferase ratio,concentration: 10 uM,0.988
same,Wnt reporter firefly/Renilla luciferase ratio,concentration: 100 uM,1.19
